# Test system: U-2932
# Assay: growth inhibition by drug alone (1 - RLU/untreated control) (fraction); higher = stronger inhibition
# Conditions: 177Lu-lilotomab satetraxetan 0 ug/ml
# Experimental: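 U-2932 ABC-DLBCL cells were pretreated or not for 18 h with 1 ug/ml 177Lu-lilotomab satetraxetan (600 MBq/mg), washed and seeded (3000 cells/well) on 384-well plates pre-printed with the Selleck Cambridge Cancer Compound library. Viability was read by RealTime-Glo luminescence on days 3-6 after seeding. Effect = 1 - RLU/mean RLU of the 48 untreated no-drug control wells per plate; Bliss score = (M-E)/(1-Fa), with E the expected Bliss-additive effect.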
smiles,measurement,setting,value
CC(=O)Nc1ccc(OC[C@](C)(O)C(=O)Nc2ccc([N+](=O)[O-])c(C(F)(F)F)c2)cc1 [Andarine (GTX-007)],growth inhibition by drug alone,"10 nM, time (day): 3",0.0764
same,growth inhibition by drug alone,"10 nM, time (day): 4",0.0433
same,growth inhibition by drug alone,"10 nM, time (day): 5",-0.0579
same,growth inhibition by drug alone,"10 nM, time (day): 6",-0.0688
same,growth inhibition by drug alone,"1000 nM, time (day): 3",0.0614
same,growth inhibition by drug alone,"1000 nM, time (day): 4",0.0399
same,growth inhibition by drug alone,"1000 nM, time (day): 5",-0.0394
same,growth inhibition by drug alone,"1000 nM, time (day): 6",0.0038
O=P1(N(CCCl)CCCl)NCCCO1 (stereo not given) [Cyclophosphamide monohydrate],growth inhibition by drug alone,"10 nM, time (day): 3",-0.0368
same,growth inhibition by drug alone,"10 nM, time (day): 4",-0.0191
same,growth inhibition by drug alone,"10 nM, time (day): 5",-0.0185
same,growth inhibition by drug alone,"10 nM, time (day): 6",0.00793
same,growth inhibition by drug alone,"1000 nM, time (day): 3",-0.0419
same,growth inhibition by drug alone,"1000 nM, time (day): 4",-0.0135
same,growth inhibition by drug alone,"1000 nM, time (day): 5",-0.0461
same,growth inhibition by drug alone,"1000 nM, time (day): 6",-0.0745
C=C1C[C@@H]2[C@H](CC[C@]3(C)C(=O)CC[C@@H]23)[C@@]2(C)C=CC(=O)C=C12 [Exemestane],growth inhibition by drug alone,"10 nM, time (day): 3",0.0753
same,growth inhibition by drug alone,"10 nM, time (day): 4",0.00319
same,growth inhibition by drug alone,"10 nM, time (day): 5",-0.0809
same,growth inhibition by drug alone,"10 nM, time (day): 6",-0.0708
same,growth inhibition by drug alone,"1000 nM, time (day): 3",-0.0344
same,growth inhibition by drug alone,"1000 nM, time (day): 4",-0.0359
same,growth inhibition by drug alone,"1000 nM, time (day): 5",-0.1
same,growth inhibition by drug alone,"1000 nM, time (day): 6",0.0186
N.N.[Cl][Pt][Cl] [Cisplatin],growth inhibition by drug alone,"10 nM, time (day): 3",0.0383
same,growth inhibition by drug alone,"10 nM, time (day): 4",0.00908
same,growth inhibition by drug alone,"10 nM, time (day): 5",-0.0126
same,growth inhibition by drug alone,"10 nM, time (day): 6",0.00453
same,growth inhibition by drug alone,"1000 nM, time (day): 3",-0.0314
same,growth inhibition by drug alone,"1000 nM, time (day): 4",-0.0428
same,growth inhibition by drug alone,"1000 nM, time (day): 5",-0.0416
same,growth inhibition by drug alone,"1000 nM, time (day): 6",0.0312
C[C@]12CCC(=O)C(O)=C1CC[C@@H]1[C@@H]2CC[C@]2(C)C(=O)CC[C@@H]12 [Formestane],growth inhibition by drug alone,"10 nM, time (day): 3",-0.0202
same,growth inhibition by drug alone,"10 nM, time (day): 4",-0.0416
same,growth inhibition by drug alone,"10 nM, time (day): 5",-0.00849
same,growth inhibition by drug alone,"10 nM, time (day): 6",0.0511
same,growth inhibition by drug alone,"1000 nM, time (day): 3",-0.0617
same,growth inhibition by drug alone,"1000 nM, time (day): 4",-0.0526
same,growth inhibition by drug alone,"1000 nM, time (day): 5",-0.0433
same,growth inhibition by drug alone,"1000 nM, time (day): 6",0.0231
